Results as given in PubChem BioAssay AID1619 (SRMLSC, 2009).
In all, about 220,000 compounds went through this assay and about 830 (0.38%) were called active. The list is a sample of the results. Results with a measured potency or affinity are listed apart. Unmarked numbers belong to inactive results.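 How the source made its calls: active means compound inhibiting the enzyme by more than half at any dose during confirmatory dose-response retesting; inconclusive means strong single-dose inhibitors picked by rank but not retested; inactive means the rest.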

Molecular target: Leucine aminopeptidase (Plasmodium falciparum (isolate 3D7)) (UniProt Q8IL11)
Assay: P. falciparum M17LAP inhibitors, primary screen, biochemical, fluorogenic H-Leu-NHMec substrate, 1536-well (AID 1619);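 further: plate controls were full reaction with DMSO carrier for no effect and no enzyme background for full effect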
Conditions: recombinant M17LAP, H-Leu-NHMec fluorogenic kinetic assay; at 30 µM; active compounds read high

Leucine aminopeptidase (Plasmodium falciparum (isolate 3D7)), sequence (Q8IL11 whole entry, looked up): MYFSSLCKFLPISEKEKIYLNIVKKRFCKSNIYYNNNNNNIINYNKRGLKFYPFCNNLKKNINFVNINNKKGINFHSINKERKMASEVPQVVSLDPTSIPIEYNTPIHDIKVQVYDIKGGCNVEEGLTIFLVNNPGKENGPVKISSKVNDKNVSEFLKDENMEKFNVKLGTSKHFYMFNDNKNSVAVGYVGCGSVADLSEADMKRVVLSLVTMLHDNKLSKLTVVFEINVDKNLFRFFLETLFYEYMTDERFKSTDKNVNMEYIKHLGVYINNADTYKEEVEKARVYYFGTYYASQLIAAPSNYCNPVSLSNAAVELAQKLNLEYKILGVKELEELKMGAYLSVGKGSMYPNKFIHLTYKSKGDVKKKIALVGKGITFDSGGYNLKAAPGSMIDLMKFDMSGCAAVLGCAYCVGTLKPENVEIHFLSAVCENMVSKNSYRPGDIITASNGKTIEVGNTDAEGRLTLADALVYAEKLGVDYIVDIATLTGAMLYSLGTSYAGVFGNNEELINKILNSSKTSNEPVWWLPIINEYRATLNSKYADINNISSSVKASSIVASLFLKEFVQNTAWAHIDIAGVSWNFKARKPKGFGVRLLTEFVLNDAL

Structure (SMILES) | inhibition
CC1CCC(N2CCN(c3ncccn3)CC2)CC1 (stereo not drawn) | 1.15%
Cc1ccc(O)c(-c2cc(-c3ccccc3C)[nH]n2)c1 | -1.23%
Cc1ccc(-c2cc(-c3ccccc3C)[nH]n2)c(O)c1 | 9.91%
Cc1ccc(NC(=O)CSC2=C(C#N)C(c3ccco3)C3=C(CC(C)(C)CC3=O)N2)cc1 (stereo not drawn) | 1.21%
C=C(C)C(=O)Oc1ccc(N2C(=O)CCC2=O)cc1 | 15.3%
O=C(CSc1nc2ccccc2c(=O)n1CCCN1CCOCC1)Nc1cccc(S(=O)(=O)N2CCCCCC2)c1 | -0.76%
CCOc1ccccc1NC(=O)N1CCN(S(C)(=O)=O)CC1 | -3.49%
CCn1cc(CNC(=O)/C=C/c2cnn(C)c2)c(C)n1 | -7.7%
O=c1cc(O)c(-c2ccc(Cl)c(Cl)c2)c(Cl)[nH]1 | 4.59%
O=[N+]([O-])c1cccc(-c2ccn[nH]2)c1 | 0.95%
Nc1cc(-c2cccc([N+](=O)[O-])c2)[nH]n1 | 10.1%
Clc1ccc(-c2n[nH]c3c2CCC3)cc1Cl | -3.59%
Cc1ccc([N+](=O)[O-])cc1S(=O)(=O)N1CCCCC1C(=O)O (stereo not drawn) | 11.7%
COc1cccc(CN2CCN(C(=O)CC(C)C)CC2)c1 | -2.21%
O=C1CNC(=O)/C(=C/c2ccco2)N1 | 6.62%
Cc1ccc(-n2c(C)cc(/C=N/Nc3ccc([N+](=O)[O-])cn3)c2C)cc1 | -7.78%
Cc1cc(/C=N/Nc2ccc([N+](=O)[O-])cn2)c(C)n1-c1ccccc1 | 9.51%
Cc1ccnc2nc(C(=O)NCc3cccs3)nn12 | -0.8%
NS(=O)(=O)c1ccc(CCNC(=O)C2CCN(S(=O)(=O)c3c(Cl)cccc3Cl)CC2)cc1 | 1.28%
Cc1cc(C)cc(N(CC(=O)Nc2ccccc2C(=O)N2CCOCC2)S(C)(=O)=O)c1 | -5.57%
CC#CCC(CC#CC)c1nc2ccccc2c(=O)n1N | -1.78%

Structure (SMILES) | inhibition
Cc1ccc(-c2noc(CCC(=O)NC3CCCc4ccccc43)n2)cc1 (stereo not drawn) | -3.35%
Cc1ccc(Cn2ccc(NC(=O)c3cc(C)on3)n2)cc1 | -2.56%
Cc1ccc(Cn2ccc(NC(=O)c3cc(C4CC4)on3)n2)cc1 | 1.62%
Cc1c(NC(C)c2ccccc2O)c(=O)n(-c2ccccc2)n1C (stereo not drawn) | 3.02%
C/C(=C\C(=O)c1ccc(Br)cc1)Nc1ccc(Cl)cc1 | -7.69%
Cc1cc(C)nc(NS(=O)(=O)c2ccc(N=Cc3c(C)[nH]n(-c4ccccc4)c3=O)cc2)n1 | 6.98%
COc1nccnc1NS(=O)(=O)c1ccc(N=Cc2c(C)[nH]n(-c3ccc(Cl)cc3)c2=O)cc1 | 38.5%
CCc1nnc(NS(=O)(=O)c2ccc(N3C(=O)c4ccc(C(=O)O)cc4C3=O)cc2)s1 | 3.4%
Cc1[nH]n(-c2ccccc2)c(=O)c1C=Nc1ccc(S(=O)(=O)Nc2nccs2)cc1 | 3.82%
Cc1ccc(-n2[nH]c(C)c(C=Nc3ccc(S(=O)(=O)Nc4nccs4)cc3)c2=O)cc1C | -8.94%
CCc1nnc(NS(=O)(=O)c2ccc(N=Cc3c(C)[nH]n(-c4ccc(Cl)cc4)c3=O)cc2)s1 | 45.4%
CCc1nnc(NS(=O)(=O)c2ccc(NS(=O)(=O)c3ccc(NC(C)=O)cc3)cc2)s1 | 35.4%
COc1ccc(C(=O)Nc2ccc(S(=O)(=O)Nc3nccnc3OC)cc2)cc1OC | 16.3%
O=C(CN1CCOCC1)Nc1ccccc1-c1ccccc1 | -4.42%
CCOc1ccccc1N1CCN(C(=O)c2c(C)noc2C)CC1 | -5.81%
CCC1CCCN1Cn1cnc2c([nH]c3ccc(C)cc32)c1=O (stereo not drawn) | 0.76%
CCCc1nnc(NC(=O)CCC(=O)NCc2ccc(OC)cc2)s1 | 13.8%
CCCCOc1ccccc1Cn1c(=O)oc2ccc(C)cc21 | -14.1%
O=C(CSc1ncccn1)n1c2c(c3ccccc31)CCCC2 | 0.07%
Cc1nc2ccccc2c2c1C(=O)N(C1CCCCCCC1)C2=O | -2.77%
CN1C(=O)CSc2ccc(NC(=O)N3CCN(c4ccccc4)CC3)cc21 | -3.56%

Structure (SMILES) | inhibition
CC1CN(C(=O)c2ccc(N3CCCCC3)c([N+](=O)[O-])c2)CC(C)O1 (stereo not drawn) | 8.04%
Cc1noc(NS(=O)(=O)c2ccc(NC(=O)c3cnc4n(c3=O)CCS4)cc2)c1C | 36%
CCOc1cc(/C=N/NC(=S)Nc2ccccc2C(F)(F)F)ccc1OCC(=O)N1CCOCC1 | 0.32%
Cc1cc(-c2nc(-c3ccc(C(C)(C)C)cc3)no2)no1 | 2.57%
COCCCNC(=O)c1ccc(C2SCC(=O)N2Cc2ccco2)cc1 (stereo not drawn) | 9.82%
COc1cc(SC)ccc1C(=O)NCc1ccc(C)cc1 | -9.45%
CCc1nnc(NS(=O)(=O)c2ccc(N3C(=O)c4ccccc4C3=O)cc2)s1 | 19.2%
CCc1nnc(NS(=O)(=O)c2ccc(N=CC3=C(O)CC(C)(C)CC3=O)cc2)s1 | 37.1%
COc1cccc(/C=C2/NC(=O)NC2=O)c1OCC(=O)Nc1ccccc1 | 1.46%
Cc1ccnc2nc(C(=O)OCCOc3ccc(F)cc3)nn12 | -4.95%
Cc1ccc(OCC(=O)Nc2cc(C(=O)O)cc(C(=O)O)c2)cc1C | -17.5%
Cc1ccc(OCC(=O)Nc2cccc(O)c2)cc1C | 17.6%
N#Cc1cc2c(nc1SCC(O)CS(=O)(=O)Cc1ccccc1)CCCC2 (stereo not drawn) | 22.9%
Cc1cc(C)c(C#N)c(SCCS(=O)(=O)Cc2ccccc2)n1 | -2.33%
COC(=O)N/N=C/c1cccc(OCCSc2ccc(Cl)cc2)c1 | 11.2%
C/C(=N\NC(=O)Cc1c[nH]c2ccccc12)c1ccc2ccccc2c1 | -0.21%
COc1cc(/C(C)=N/NC(=O)CSc2nc3ccccc3[nH]2)ccc1O | 8.45%
C/C(=N\NC(=O)Cc1cccn1C)c1ccc2ccccc2c1 | 32.5%
C/C(=N\NC(=O)Cc1ccc(F)cc1)c1ccc(O)cc1 | 6.85%
C/C(=N\NC(=O)COc1ccccc1)c1ccc(O)cc1 | 16.8%
COc1cc(/C(C)=N/NC(=O)CSc2nnc(C)s2)ccc1O | -1.63%
